Test results: PubChem BioAssay (Tox21)
A number with no mark means an inactive call. Results filed as inconclusive are left out. A call without a number means that no potency is given here. Active and inactive are the calls of the source. Unless noted, calls follow the shape of the full dose curve.

Columns and labels:
[1] = Nuclear factor erythroid 2-related factor 2/antioxidant responsive element (Nrf2/ARE) small molecule agonists: qHTS cell viability counter screen in human keratinocytes (AID 1919968; active = well fitted curve in the direction sought with a large enough effect in the repeat runs; an effect the other way counts as inactive or inconclusive; also: nearly all actives have a fitted effect of over 55% in size)
How it was run: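 KeratinoSens HaCaT cells, 1,500/well, preincubated 5 h, then exposed to compounds in DMSO for 23 h at 37 C/5% CO2. Viability read as CellTiter-Fluor fluorescence after 1 h, in the same wells as the ARE-luciferase read.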

[2] = Nuclear factor erythroid 2-related factor 2/antioxidant responsive element (Nrf2/ARE) small molecule agonists: luciferase reporter gene qHTS assay in human keratinocytes (AID 1919969); also: nearly all actives have a fitted effect of over 35% in size
[3] = target: Gonadotropin-releasing hormone receptor (Homo sapiens) (UniProt P30968); assay: Human gonadotropin-releasing hormone receptor (GnRHR) small molecule agonists, calcium flux assay in GnRHR-HEK293 cells (AID 1920063); also: nearly all actives have a fitted effect of over 35% in size
How it was run: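 HEK293 cells stably expressing human GnRHR were dye-loaded for 1 h at 37 C. Compound was added in agonist mode and fluorescence (Ex/Em 480/540) recorded kinetically for 3 min. Fifteen concentrations, triplicates.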

[4] = target: KiSS-1 receptor (Homo sapiens) (UniProt Q969F8); assay: Human kisspeptin (KISS1R) small molecule agonists, calcium flux assay in KISS1R-HEK293 cells (AID 1920064; active = well fitted curve in the direction sought with a large enough effect in the repeat runs; an effect the other way counts as inactive or inconclusive)
How it was run: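 HEK293 cells stably expressing human KISS1R were loaded with calcium dye for 1 h at 37 C, then given compound; fluorescence (Ex/Em 480/540) was read kinetically for 3 min. Fifteen concentrations, triplicate.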

[5] = G protein-coupled receptor (GPCR) small molecule agonists, calcium flux assay: HEK293 wild type cell line counter screen (AID 1920065)
How it was run: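 Wild-type HEK293 cells plated 18 h, loaded with calcium dye 1 h at 37 C, then compounds added in agonist mode (ATP as positive control). Kinetic fluorescence Ex/Em 480/540 recorded 3 min at 1 sec intervals; 15 concentrations, triplicate.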

[6] = p53 small molecule agonists, cell-based qHTS assay with human liver microsomes (AID 1963577);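 also: p53 response element beta-lactamase reporter cells with liver microsomes plus NADPH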
How it was run: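 With metabolic activation: human liver microsomes (0.5 mg/mL final) plus NADPH (0.5 mg/mL final) added alongside compounds to p53RE-bla cells; 16 h 37 C exposure; beta-lactamase read by LiveBLAzer fluorescence.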

[7] = p53 small molecule agonists, cell-based qHTS assay with rat liver microsomes (AID 1963578)
How it was run: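 Metabolic activation by rat liver microsomes and NADPH, each 0.5 mg/mL final, added right after compounds to p53RE-bla reporter cells (4,000/well, plated 5 h earlier). 16 h at 37 C, then LiveBLAzer substrate for 2 h at room temperature in the dark; fluorescence read-out.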

[8] = p53 small molecule agonists, cell-based qHTS assay with human liver microsomes: qHTS cell viability counter screen (AID 1963579); also: nearly all actives have a fitted effect of over 45% in size
How it was run: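 Metabolic activation used human liver microsomes and NADPH, both 0.5 mg/mL final, over 16 hours at 37 C on p53RE-bla cells (4,000/well). Cytotoxicity measured by CellTiter-Glo luminescence, 30 min at room temperature.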

[9] = p53 small molecule agonists, cell-based qHTS assay with rat liver microsomes: qHTS cell viability counter screen (AID 1963580); also: nearly all actives have a fitted effect of over 45% in size
How it was run: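 HCT-116 p53RE-bla, 4,000 cells/well, 5 h pre-incubation; cpd + rat liver microsomes 0.5 mg/mL + NADPH 0.5 mg/mL (final); 16 h, 37 C; CellTiter-Glo, 30 min RT; luminescence.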

[10] = p53 small molecule agonists, cell-based qHTS assay: qHTS cell viability counter screen (AID 1963581); also: nearly all actives have a fitted effect of over 45% in size
How it was run: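 p53RE-bla HCT-116 cells, compounds added 5 h after plating and incubated 16 h at 37 C. Cytotoxicity measured in the same wells as intracellular ATP by CellTiter-Glo luminescence after 30 min at room temperature.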

[11] = p53 small molecule agonists, cell-based qHTS assay (AID 1963582; active = well fitted activation curve with a large enough effect in the signal ratio in the repeat runs, not every such curve was filed as active; the % refers to the signal ratio)
How it was run: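 p53RE-bla reporter cells, compounds added in DMSO after 5 h plating, incubated 16 h at 37 C. Beta-lactamase read via 2 h room-temperature LiveBLAzer B/G FRET substrate, fluorescence intensity.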

[12] = target: 5-hydroxytryptamine receptor 2A (Homo sapiens) (UniProt P28223); assay: 5-hydroxytryptamine receptor 2A (HTR2A) small molecule agonists, cell-based qHTS assay (AID 1963587); also: nearly all actives have a fitted effect of over 30% in size; also: potency is read from the fitted curve at half-maximal effect
How it was run: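 Kinetic calcium-flux fluorescence (2 min, 1 sec intervals) after compound addition in agonist mode. HTR2A-CHO cells were cultured 18 h, then dye-loaded 1 h at 37 C.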

[13] = target: Muscarinic acetylcholine receptor M1 (Homo sapiens) (UniProt P11229); assay: Cholinergic receptor muscarinic 1 (CHRM1) small molecule antagonists, cell-based qHTS assay (AID 1963588); also: nearly all actives have a fitted effect of over 40% in size; also: potency is read from the fitted curve at half-maximal effect
How it was run: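 CHRM1-CHO calcium-flux assay, antagonist mode. Cells were seeded 18 h, dye-loaded 1 h at 37 C and given compound for 5 min at RT, then acetylcholine was added at 50nM. FDSS fluorescence was read 3 min; 15 concentrations, three runs.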

[14] = target: Muscarinic acetylcholine receptor M1 (Homo sapiens) (UniProt P11229); assay: Cholinergic receptor muscarinic 1 (CHRM1) small molecule agonists, cell-based qHTS assay (AID 1963589); also: nearly all actives have a fitted effect of over 35% in size
How it was run: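 CHO cells stably expressing human CHRM1 were loaded with calcium dye for 1 h at 37 C, then compound was added in agonist mode. Intracellular calcium fluorescence was followed kinetically at 1 s intervals. Fifteen concentrations were tested in three independent runs.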

[15] = cAMP Responsive Elements (CRE) small molecule agonists, cell-based qHTS assay (AID 1963590)
How it was run: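 CRE-bla HEK 293T cells, 2,000/well in DMEM with 10% dialyzed FBS and 25 mM HEPES, pre-incubated 18 h at 37 C, then exposed to compound 3 h at 37 C. Beta-lactamase reporter read with LiveBLAzer B/G FRET substrate after 2 h at room temperature.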

[16] = cAMP Responsive Elements (CRE) small molecule antagonists, cell-based qHTS assay (AID 1963591; active = well fitted inhibition curve with a large enough effect in the signal ratio in the repeat runs, not every such curve was filed as active; the % refers to the signal ratio)
How it was run: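 CRE-bla HEK293T cells plated 18 h, then given compound plus NKH477 at 0.25 uM final for 3 h at 37C. Beta-lactamase reporter read with LiveBLAzer B/G FRET substrate after 2 h at room temperature.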

[17] = target: Beta-2 adrenergic receptor (Homo sapiens) (UniProt P07550); assay: Adrenergic beta2 receptor (ADRB2) small molecule antagonists, cell-based qHTS assay (AID 1963592); also: series mostly up to about 92 µM; nearly all actives have a fitted effect of over 50% in size
How it was run: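 Cells (CHO, stable ADRB2 overexpression) incubated 18-20hr at 37C; compounds added from DMSO; agonist mix (1nM isoproterenol, 100uM IBMX, 25uM Ro-20-1724) added; 0.5hr RT; d2-cAMP and anti-cAMP-cryptate added; 1hr RT; 665/615 nm read.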

[18] = target: D(2) dopamine receptor (Homo sapiens) (UniProt P14416); assay: Dopamine D2 receptor (DRD2) small molecule agonists, cell-based qHTS assay (AID 1963594); also: nearly all actives have a fitted effect of over 35% in size
How it was run: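 cAMP accumulation in DRD2-HEK293 cells measured by HTRF after 1 h detection; compounds added 10 min before NKH477 (200nM […]) forskolin-analogue stimulation, 30 min at room temperature, with Ro20-1724 present at 0.1 mM final.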

[19] = target: D(2) dopamine receptor (Homo sapiens) (UniProt P14416); assay: Dopamine D2 receptor (DRD2) small molecule antagonists, cell-based qHTS assay (AID 1963595; active = well fitted inhibition curve with a large enough effect in the signal ratio in the repeat runs, with a control signal flat; the % refers to the signal ratio)
How it was run: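 Antagonist mode in DRD2-HEK293 cells: after compound addition with 0.1 mM Ro20-1724, cells received quinpirole (12 nM) and NKH477 (200 nM) for 30 min at room temperature; HTRF cAMP read after 1 h detection.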

Chain of D(2) dopamine receptor (Homo sapiens) (P14416 whole entry, looked up): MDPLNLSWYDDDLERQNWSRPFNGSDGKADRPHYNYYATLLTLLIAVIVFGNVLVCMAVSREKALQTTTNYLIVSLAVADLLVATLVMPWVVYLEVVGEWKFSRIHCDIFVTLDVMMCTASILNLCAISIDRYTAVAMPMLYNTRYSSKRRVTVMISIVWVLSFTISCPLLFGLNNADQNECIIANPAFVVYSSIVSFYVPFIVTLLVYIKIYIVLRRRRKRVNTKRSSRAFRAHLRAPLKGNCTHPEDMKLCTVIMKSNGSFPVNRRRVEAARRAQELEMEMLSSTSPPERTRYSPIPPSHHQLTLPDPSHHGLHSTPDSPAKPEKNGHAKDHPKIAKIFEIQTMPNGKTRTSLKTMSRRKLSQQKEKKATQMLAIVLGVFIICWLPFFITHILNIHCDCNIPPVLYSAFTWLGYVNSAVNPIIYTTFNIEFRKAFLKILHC
Chain of Muscarinic acetylcholine receptor M1 (Homo sapiens) (P11229 whole entry, looked up): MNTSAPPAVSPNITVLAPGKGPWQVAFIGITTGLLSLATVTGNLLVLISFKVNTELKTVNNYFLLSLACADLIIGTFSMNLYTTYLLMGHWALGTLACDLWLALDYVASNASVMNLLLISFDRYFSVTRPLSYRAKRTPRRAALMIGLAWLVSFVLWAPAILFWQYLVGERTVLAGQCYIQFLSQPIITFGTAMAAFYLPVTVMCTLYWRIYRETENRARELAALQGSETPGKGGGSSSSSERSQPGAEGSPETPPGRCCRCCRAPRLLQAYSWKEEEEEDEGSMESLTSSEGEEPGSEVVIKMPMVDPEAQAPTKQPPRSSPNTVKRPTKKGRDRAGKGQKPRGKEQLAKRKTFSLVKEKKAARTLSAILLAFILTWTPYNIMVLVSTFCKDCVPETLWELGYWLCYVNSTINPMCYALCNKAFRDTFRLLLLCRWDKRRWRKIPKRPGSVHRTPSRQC
Chain of Beta-2 adrenergic receptor (Homo sapiens) (P07550 whole entry, looked up): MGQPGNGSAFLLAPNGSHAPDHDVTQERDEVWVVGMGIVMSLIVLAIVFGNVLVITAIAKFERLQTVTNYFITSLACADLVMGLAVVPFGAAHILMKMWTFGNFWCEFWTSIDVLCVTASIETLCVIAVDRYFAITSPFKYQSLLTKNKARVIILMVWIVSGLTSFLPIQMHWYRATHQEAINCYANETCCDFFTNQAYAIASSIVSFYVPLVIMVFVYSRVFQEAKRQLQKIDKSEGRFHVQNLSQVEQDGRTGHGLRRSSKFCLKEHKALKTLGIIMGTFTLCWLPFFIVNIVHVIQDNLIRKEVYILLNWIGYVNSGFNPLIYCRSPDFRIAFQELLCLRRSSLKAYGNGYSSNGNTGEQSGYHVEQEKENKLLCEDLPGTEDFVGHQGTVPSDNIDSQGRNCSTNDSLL
Chain of Gonadotropin-releasing hormone receptor (Homo sapiens) (P30968 whole entry, looked up): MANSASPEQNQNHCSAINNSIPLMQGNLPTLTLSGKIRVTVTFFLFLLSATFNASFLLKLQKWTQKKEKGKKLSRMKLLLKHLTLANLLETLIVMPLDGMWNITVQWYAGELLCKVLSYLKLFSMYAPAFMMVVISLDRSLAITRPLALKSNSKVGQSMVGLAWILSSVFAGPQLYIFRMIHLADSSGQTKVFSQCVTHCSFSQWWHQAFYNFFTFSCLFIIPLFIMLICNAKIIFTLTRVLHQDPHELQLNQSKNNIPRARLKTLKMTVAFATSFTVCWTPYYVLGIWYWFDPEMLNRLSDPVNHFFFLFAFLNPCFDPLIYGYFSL
Chain of 5-hydroxytryptamine receptor 2A (Homo sapiens) (P28223 whole entry, looked up): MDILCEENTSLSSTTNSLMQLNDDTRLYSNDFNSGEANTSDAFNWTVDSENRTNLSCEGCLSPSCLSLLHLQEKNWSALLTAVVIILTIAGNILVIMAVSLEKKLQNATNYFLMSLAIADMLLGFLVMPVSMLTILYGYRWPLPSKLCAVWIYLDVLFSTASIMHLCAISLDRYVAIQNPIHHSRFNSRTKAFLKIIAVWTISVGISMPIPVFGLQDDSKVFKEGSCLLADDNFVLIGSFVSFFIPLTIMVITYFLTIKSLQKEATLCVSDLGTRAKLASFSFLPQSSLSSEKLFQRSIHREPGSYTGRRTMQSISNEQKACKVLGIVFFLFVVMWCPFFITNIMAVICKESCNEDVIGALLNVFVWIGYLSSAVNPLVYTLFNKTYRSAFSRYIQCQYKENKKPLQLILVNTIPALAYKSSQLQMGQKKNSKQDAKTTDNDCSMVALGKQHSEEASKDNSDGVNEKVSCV
Chain of KiSS-1 receptor (Homo sapiens) (Q969F8 whole entry, looked up): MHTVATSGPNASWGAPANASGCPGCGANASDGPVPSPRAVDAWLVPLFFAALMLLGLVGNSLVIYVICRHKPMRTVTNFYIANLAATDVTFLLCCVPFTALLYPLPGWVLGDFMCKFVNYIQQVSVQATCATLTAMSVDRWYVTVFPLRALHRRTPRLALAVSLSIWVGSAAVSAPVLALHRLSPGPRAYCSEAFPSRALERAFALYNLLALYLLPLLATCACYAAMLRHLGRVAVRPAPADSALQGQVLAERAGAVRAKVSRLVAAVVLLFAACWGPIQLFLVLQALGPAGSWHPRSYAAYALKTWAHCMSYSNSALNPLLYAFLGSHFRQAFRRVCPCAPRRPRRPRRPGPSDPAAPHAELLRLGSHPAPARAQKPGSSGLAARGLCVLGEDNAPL

Row | Compound | Potency [1] | Potency [2] | Potency [3] | outcome [4] | outcome [5] | Potency [6] | Potency [7] | Potency [8] | Potency [9] | Potency [10] | Potency [11] | Potency [12] | Potency [13] | Potency [14] | Potency [15] | Potency [16] | Potency [17] | Potency [18] | Potency [19]
1 | Nc1ccc(S(=O)(=O)Nc2ccccn2)cc1 | inactive | inactive | inactive | inactive | inactive | inactive | inactive | inactive | inactive | inactive | inactive | inactive | inactive | inactive | inactive | inactive | inactive | inactive | inactive
2 | CCN(CC)CCOCCOC(=O)C1(c2ccccc2)CCCC1 | inactive | inactive | inactive | inactive | inactive | inactive | inactive | inactive | inactive | inactive | inactive | inactive | 0.13 µM (active) | inactive | inactive | inactive | inactive | inactive | inactive
3 | CCCCCCCCCCCc1ccccc1 | inactive | inactive | inactive | inactive | inactive | inactive | inactive | inactive | inactive | inactive | inactive | inactive | inactive | inactive | inactive | inactive | inactive | inactive | inactive
4 | O=C(O)c1ccc[n+]([O-])c1 | inactive | inactive | inactive | inactive | inactive | inactive | inactive | inactive | inactive | inactive | inactive | inactive | inactive | inactive | inactive | inactive | inactive | inactive | inactive
5 | [O-][n+]1cccc(CO)c1 | inactive | inactive | inactive | inactive | inactive | inactive | inactive | inactive | inactive | inactive | inactive | inactive | inactive | inactive | inactive | inactive | inactive | inactive | inactive
6 | CC/C=C(\C)C=O | inactive | inactive | inactive | inactive | inactive | inactive | inactive | inactive | inactive | inactive | inactive | inactive | inactive | inactive | inactive | inactive | – | inactive | inactive
7 | CCCCCCCC/C=C\CCCCCCCCN | inactive | inactive | inactive | inactive | inactive | inactive | inactive | inactive | inactive | inactive | inactive | 21.3 µM (active) | inactive | inactive | inactive | inactive | inactive | inactive | inactive
